Data on 40 compounds can be found in PubChem BioAssay (NCI).

Structures are written as SMILES. The panel holds about 79,000 compounds, 15% with a hit somewhere; the sample as a whole holds those more often. A number with no mark means an inactive call. Rule as the data show it: active = growth inhibition above about 70%; inactive = the rest.

The first assay in a line: NCI Yeast Anticancer Drug Screen. Data for the sgs1 mgt1 strain (AID 161).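 Also: 0% = growth of cultures given vehicle only.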 The conditions noted are these: S. cerevisiae sgs1 mgt1 strain, at 50.0 µM, stronger effect = higher value. The gist of the method:
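Growth of a repair-deficient yeast mutant was monitored after compound treatment and expressed as inhibition relative to vehicle-treated cultures.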
As for `CC(=O)Oc1ccc(C(C)(C)C)cc1C`, the growth inhibition was -9.45%.

`CC(C)N(CCC#N)C(=S)Nc1cccc(C(F)(F)F)c1`: the growth inhibition is 25.1%.

For `O=C1OC(=Nc2ccccc2Cl)c2ccccc21`, the growth inhibition is -5.05%.

In the case of `C/C=C/C(=O)OC/C=C(\C)CCC=C(C)C`, the growth inhibition was -6.7%.

Consider `O=[N+]([O-])c1ccc(S(=O)(=O)N/N=C\c2cc([N+](=O)[O-])ccc2O)cc1`, for which the growth inhibition is 11.2%.

As for `COc1ccc(/C=C/C(=O)C(C)(C)C)cc1OC`, the growth inhibition is 3.6%.

Regarding `CSc1nc2c(c(=O)[nH]1)CC(=O)N2`, the growth inhibition is -7.25%.

For the compound `Cc1cc(C)cc(Cc2ccc3ccccc3c2)c1`, the growth inhibition is -1.15%.

With `O=C(O)CCC(=O)NC(c1ccccc1)(c1ccccc1)c1ccccc1`, the growth inhibition is -0.15%.

Take `CN(/N=C/c1ccccn1)C1=NCCN1`: the growth inhibition is -31.2%.

For `COc1ccc(C2Oc3cc(OC)c(OC)cc3C2CCl)cc1OC` (stereo not drawn), the growth inhibition was -46.8%.

Take `Cc1cccc(C)c1Nc1nc(C)c(C(=O)CC(=O)C(=O)Nc2c(C(C)C)cccc2C(C)C)s1`: the growth inhibition was 46.3%.

Turning to `O=C1c2cccc3cccc(c23)C(=O)N1CCCN(CCO)CCO`, the growth inhibition was -4.35%.

The nature of the next assay: NCI Yeast Anticancer Drug Screen. Data for the cln2 rad14 strain (AID 165).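 Also: 0% = growth equal to vehicle treated cultures.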 The conditions noted are these: S. cerevisiae cln2 rad14 strain, at 50.0 µM, stronger effect = higher value. The gist of the method:
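Strain: cln2 rad14 yeast, altered in cell cycle control and DNA damage repair. Read-out: growth inhibition vs vehicle.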
As to `CCC(c1ccc(N(CC)CC)cc1[N+](=O)[O-])c1ccc(N(CC)CC)cc1[N+](=O)[O-]`, the growth inhibition is 36.5%.

As for `O=C1CC2(CCc3ccccc32)C(=O)N1CN1CCN(CCO)CC1` (stereo not drawn), the growth inhibition is 9%.

As to `CC(C)CC(C)C`, the growth inhibition was 5.75%.

With `Nc1nc(Cl)cc(Nc2ccc3c(c2)CCC3)n1`, the growth inhibition is 19.1%.

As for `CC1N=C(SCC(=O)c2ccc(Cl)cc2)N2C(C)N=C(SCC(=O)c3ccc(Cl)cc3)N12` (stereo not drawn), the growth inhibition is 0.5%.

For the compound `COc1ccc(/C=N\O[Si](C)(C)C(C)(C)C)cc1O[Si](C)(C)C(C)(C)C`, the growth inhibition was 5.05%.

With `CCOC(=O)/C(=C\c1c(C)[nH]c2ccccc12)P(=O)(OCC)OCC`, the growth inhibition is -0.3%.

On to `COC1(C2COc3cc(OCc4ccccc4)ccc3C2=O)C=C2OCOC2=CC1=O` (stereo not drawn), for which the growth inhibition is -33%.

As to `CCNC1(C(=O)O)CCCCC1`, the growth inhibition was 9.85%.

Regarding `COC(=O)C(C)CC(C)C(=O)OC` (stereo not drawn), the growth inhibition was 12.7%.

On to `CN(C)C=Nc1c(Br)cc(Br)c2nonc12`, for which the growth inhibition is -23.8%.

As to `c1ccc(C2=C(c3ccccc3)c3ccccc3C2)cc1`, the growth inhibition is 0.35%.

For the compound `C/C(=C\c1ccccc1)C(=O)c1c(C)cc(C)cc1C`, the growth inhibition is -0.2%.

For `COc1ccc(Cl)cc1NC(=O)Oc1ccccc1C(N)=O`, the growth inhibition was -12.8%.

As for `C=CCN=C1NC(=O)C(CC(=O)Nc2cccc(Cl)c2)S1` (stereo not drawn), the growth inhibition is 6.85%.

`Cc1ccc2cccc(CCOC(=O)c3ccc([N+](=O)[O-])cc3)c2c1`: the growth inhibition was -19.1%.

Regarding `CCC(=O)Nc1cccc2ccccc12`, the growth inhibition is -92.4%.

For the compound `CN(C)S(=O)(=O)C(CO)c1ccccc1` (stereo not drawn), the growth inhibition was 3.15%.

With `Cc1occ(Br)c(=O)c1O`, the growth inhibition is 25.8%.

As to `O=C1C=C2CCC(c3ccc(O)cc3)CC2CC1` (stereo not drawn), the growth inhibition is 7.65%.

`CC(C)C1c2ccccc2C(=O)C1C(N)=O` (stereo not drawn): the growth inhibition was -22.6%.

With `Nc1nc2c(C(=O)NCc3cccs3)nnn2c2cccc(Cl)c12`, the growth inhibition is 4.2%.

Regarding `CC(Br)C(=O)c1ccc2ncccc2c1` (stereo not drawn), the growth inhibition is -1.45%.

As to `OCC1CCCCCCC1`, the growth inhibition was 18.4%.

Take `COc1cccc(C(=O)NNC(=O)c2ccc3ccccc3c2)c1`: the growth inhibition is 6.55%.

Consider `C1CC2(CC3(C1)SCCS3)SCCS2`, for which the growth inhibition was -12.3%.

Regarding `Cc1cc(C)nc(Nc2nc3ccc([N+](=O)[O-])cc3[nH]2)n1`, the growth inhibition is -7.4%.

Consider `CC(=O)Oc1ccc(C(C)(C)C)cc1C`, for which the growth inhibition was -6.85%.

Take `CC(C)N(CCC#N)C(=S)Nc1cccc(C(F)(F)F)c1`: the growth inhibition is 0.25%.

For `O=C1OC(=Nc2ccccc2Cl)c2ccccc21`, the growth inhibition was -9.1%.

In the case of `C/C=C/C(=O)OC/C=C(\C)CCC=C(C)C`, the growth inhibition was -4.3%.

For the compound `O=[N+]([O-])c1ccc(S(=O)(=O)N/N=C\c2cc([N+](=O)[O-])ccc2O)cc1`, the growth inhibition is -35.2%.

Take `COc1ccc(/C=C/C(=O)C(C)(C)C)cc1OC`: the growth inhibition is 31.5%.

Regarding `CSc1nc2c(c(=O)[nH]1)CC(=O)N2`, the growth inhibition is -33.6%.

With `Cc1cc(C)cc(Cc2ccc3ccccc3c2)c1`, the growth inhibition is -12.3%.

For the compound `O=C(O)CCC(=O)NC(c1ccccc1)(c1ccccc1)c1ccccc1`, the growth inhibition is -37.1%.

Take `CN(/N=C/c1ccccn1)C1=NCCN1`: the growth inhibition is 2.75%.

As to `COc1ccc(C2Oc3cc(OC)c(OC)cc3C2CCl)cc1OC` (stereo not drawn), the growth inhibition was -0.4%.

For `Cc1cccc(C)c1Nc1nc(C)c(C(=O)CC(=O)C(=O)Nc2c(C(C)C)cccc2C(C)C)s1`, the growth inhibition is -15.7%.

As for `O=C1c2cccc3cccc(c23)C(=O)N1CCCN(CCO)CCO`, the growth inhibition is 7.95%.

Another assay can be described thus: NCI Yeast Anticancer Drug Screen. Data for the bub3 strain (AID 167). The settings on record: S. cerevisiae bub3 mutant strain, at 50.0 µM, stronger effect = higher value. The procedure, abridged: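 Mutant yeast screening strain plus compound; vehicle-treated cultures serve as the 0% inhibition reference.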
Turning to `CCC(c1ccc(N(CC)CC)cc1[N+](=O)[O-])c1ccc(N(CC)CC)cc1[N+](=O)[O-]`, the growth inhibition was 28.9%.

Regarding `O=C1CC2(CCc3ccccc32)C(=O)N1CN1CCN(CCO)CC1` (stereo not drawn), the growth inhibition is 7.15%.

As for `CC(C)CC(C)C`, the growth inhibition was 13.4%.

Take `Nc1nc(Cl)cc(Nc2ccc3c(c2)CCC3)n1`: the growth inhibition was 23.6%.

For `CC1N=C(SCC(=O)c2ccc(Cl)cc2)N2C(C)N=C(SCC(=O)c3ccc(Cl)cc3)N12` (stereo not drawn), the growth inhibition is -6.85%.

With `COc1ccc(/C=N\O[Si](C)(C)C(C)(C)C)cc1O[Si](C)(C)C(C)(C)C`, the growth inhibition was -3.25%.

Consider `CCOC(=O)/C(=C\c1c(C)[nH]c2ccccc12)P(=O)(OCC)OCC`, for which the growth inhibition is -8.95%.

On to `COC1(C2COc3cc(OCc4ccccc4)ccc3C2=O)C=C2OCOC2=CC1=O` (stereo not drawn), for which the growth inhibition is 9.45%.

Take `CCNC1(C(=O)O)CCCCC1`: the growth inhibition was 2.3%.

For the compound `COC(=O)C(C)CC(C)C(=O)OC` (stereo not drawn), the growth inhibition is -2.95%.

Turning to `CN(C)C=Nc1c(Br)cc(Br)c2nonc12`, the growth inhibition was -22.9%.

In the case of `c1ccc(C2=C(c3ccccc3)c3ccccc3C2)cc1`, the growth inhibition was -8.85%.

Take `C/C(=C\c1ccccc1)C(=O)c1c(C)cc(C)cc1C`: the growth inhibition is -5.45%.

Consider `COc1ccc(Cl)cc1NC(=O)Oc1ccccc1C(N)=O`, for which the growth inhibition is 40.6%.

As to `C=CCN=C1NC(=O)C(CC(=O)Nc2cccc(Cl)c2)S1` (stereo not drawn), the growth inhibition was -36.5%.

Take `Cc1ccc2cccc(CCOC(=O)c3ccc([N+](=O)[O-])cc3)c2c1`: the growth inhibition was -8.35%.

For the compound `CCC(=O)Nc1cccc2ccccc12`, the growth inhibition was -5.95%.

With `CN(C)S(=O)(=O)C(CO)c1ccccc1` (stereo not drawn), the growth inhibition is -5.4%.

As for `Cc1occ(Br)c(=O)c1O`, the growth inhibition is -0.85%.

`O=C1C=C2CCC(c3ccc(O)cc3)CC2CC1` (stereo not drawn): the growth inhibition is -0.45%.

As for `CC(C)C1c2ccccc2C(=O)C1C(N)=O` (stereo not drawn), the growth inhibition was -4.55%.

`Nc1nc2c(C(=O)NCc3cccs3)nnn2c2cccc(Cl)c12`: the growth inhibition was -20.3%.

Turning to `CC(Br)C(=O)c1ccc2ncccc2c1` (stereo not drawn), the growth inhibition is 12.8%.

As to `OCC1CCCCCCC1`, the growth inhibition is -3.65%.

With `COc1cccc(C(=O)NNC(=O)c2ccc3ccccc3c2)c1`, the growth inhibition was 3.9%.

Take `C1CC2(CC3(C1)SCCS3)SCCS2`: the growth inhibition was 1.55%.

Turning to `Cc1cc(C)nc(Nc2nc3ccc([N+](=O)[O-])cc3[nH]2)n1`, the growth inhibition is -5.05%.

Take `CC(=O)Oc1ccc(C(C)(C)C)cc1C`: the growth inhibition is 0.35%.

On to `CC(C)N(CCC#N)C(=S)Nc1cccc(C(F)(F)F)c1`, for which the growth inhibition was 12.2%.

Turning to `O=C1OC(=Nc2ccccc2Cl)c2ccccc21`, the growth inhibition was 14.5%.

Consider `C/C=C/C(=O)OC/C=C(\C)CCC=C(C)C`, for which the growth inhibition was -39.7%.

As to `O=[N+]([O-])c1ccc(S(=O)(=O)N/N=C\c2cc([N+](=O)[O-])ccc2O)cc1`, the growth inhibition was 1.55%.

`COc1ccc(/C=C/C(=O)C(C)(C)C)cc1OC`: the growth inhibition is 27.9%.

Consider `CSc1nc2c(c(=O)[nH]1)CC(=O)N2`, for which the growth inhibition is -12.2%.

For `Cc1cc(C)cc(Cc2ccc3ccccc3c2)c1`, the growth inhibition is 9.45%.

Regarding `O=C(O)CCC(=O)NC(c1ccccc1)(c1ccccc1)c1ccccc1`, the growth inhibition was 3.2%.

As for `CN(/N=C/c1ccccn1)C1=NCCN1`, the growth inhibition was 6.55%.

With `COc1ccc(C2Oc3cc(OC)c(OC)cc3C2CCl)cc1OC` (stereo not drawn), the growth inhibition was -26.9%.

Regarding `Cc1cccc(C)c1Nc1nc(C)c(C(=O)CC(=O)C(=O)Nc2c(C(C)C)cccc2C(C)C)s1`, the growth inhibition is -3.55%.

Consider `O=C1c2cccc3cccc(c23)C(=O)N1CCCN(CCO)CCO`, for which the growth inhibition was -7.6%.
